Measured values published in PubChem BioAssay.
Unmarked numbers belong to inactive results. Calls of active or inactive are those of the source.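 How the source made its calls: active means inhibition at or above 50% relative to wild type and mutant plate controls; inactive means inhibition below 50%.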

Assay: loss of swimming-algae plug formation – whole organism, Chlamydomonas reinhardtii, WT vs cilia-less mutant, absorbance, 96-well, primary screen (AID 463189);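 further: 0% = wild type cc124 cells in DMSO and 100% = ciliumless bld1 mutant cells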
Details: Chlamydomonas reinhardtii gravitaxis, OD600 absorbance, 2 days; at 10 µM; active compounds read high

SMILES | inhibition
Cc1c(C)c2c(c(C)c1O)CCC(C)(CN1CCN(c3cc(N4CCCC4)nc(N4CCCC4)n3)CC1)O2 (stereo not given) | 6.96%
N=S(=O)(O)Cc1noc2ccccc12 | 4.33%
O=C(O)CCC/C=C\C[C@@H]1[C@@H](/C=C/[C@H](O)C2Cc3ccccc3C2)[C@@H](F)C[C@@H]1O | -14%
O=c1cc(O)cc(/C=C/c2ccc(O)c(O)c2)o1 | -6.22%
CCCCNc1ccc(C(=O)OCCN(C)C)cc1 | 8.43%
C[C@](N)(Cc1ccc(O)c(O)c1)C(=O)O | 5.26%
S=C(S)OC1CC2CC1C1CCCC21 (stereo not given) | 7.66%
O=c1[nH]cnc2[nH]ncc12 | 6.04%
O=C(/C=C/c1ccc(O)cc1)c1ccc(O)cc1O | 2.79%
Nc1ccc(N2C(=O)c3ccccc3C2=O)c(Cl)c1 | -0.463%
NNc1nncc2ccccc12 | -2.73%
N[C@H](CO)C(=O)O | 3.16%
C[N+](C)(C)CCO | 2.98%
Cc1cc(C)c(NC(=O)C[C@H](CC(=O)O)c2cccc3ccccc23)c(C(=O)N2CCC3(CCCC3)CC2)c1 | 13.6%
C=C(C)C1CC=C(C(=O)O)CC1 (stereo not given) | 1.75%
CCCCCCCCCCCCCCCC(=O)NCCO | 8.85%
COc1cc2c(cc1C(F)(F)F)N(C(=O)Nc1cc(F)cc(-c3cccnc3)c1)CC2 | 0.852%
CC(C)(C)c1onc(OCP(=O)(O)O)c1CC(N)C(=O)O (stereo not given) | 9%
Nc1ncnc2c1c(-c1ccc(Oc3ccccc3)cc1)cn2C1CCCC1 | 35.3%
NCCCCCCNS(=O)(=O)c1cccc2c(Cl)cccc12 | 7.85%

SMILES | inhibition
N=C(N)SCCN | -11.5%
Cn1c(=O)[nH]c2ncn(C)c2c1=O | -7.51%
COc1cc(NS(C)(=O)=O)ccc1Nc1c2ccccc2nc2ccccc12 | -1.97%
OC(CN1CCN(c2cccc(Cl)c2)CC1)C(c1ccccc1)c1ccccc1 (stereo not given) | 4.93%
Cn1ccc2cc3c(cc21)CCN3C(=O)Nc1cccnc1 | 9.75%
CNC(=O)[C@H]1O[C@@H](n2cnc3c(NCc4cccc(I)c4)ncnc32)C(O)[C@H]1O (stereo not given in full) | 1.77%
N.N.O=C(O)C1(C(=O)O)CCC1.[Pt+2] | 3.35%
COC1=C(OC)C(=O)c2ccccc2C1=O | 159% (active)
Nc1ccc(CCNc2ncnc3c2ncn3C2OC(CO)C(O)C2O)cc1 (stereo not given) | 3.12%
CC(=O)c1ccc(S(=O)(=O)NC(=O)NC2CCCCC2)cc1 | -5.49%
CC1COc2c(N3CCN(C)CC3)c(F)cc3c(=O)c(C(=O)O)cn1c23 (stereo not given) | 6.49%
CC(COc1ccc(/C=C/c2ccccc2)cc1)[N+](C)(C)C (stereo not given) | 52% (active)
CCCCN1CCC(n2c(=O)[nH]c3ccccc32)CC1 | 4.67%
C[N+](C)(CCCCCC[N+](C)(C)CCCN1C(=O)c2cccc3cccc(c23)C1=O)CCCN1C(=O)c2cccc3cccc(c23)C1=O | 101% (active)
Nc1ncnc2c1ncn2[C@@H]1O[C@H](C(=O)NC2CC2)[C@H](O)C1O (stereo not given in full) | 7.98%
CN(Cc1cnc2nc(N)nc(N)c2n1)c1ccc(C(=O)N[C@H](CCC(=O)O)C(=O)O)cc1 | -2.58%
COc1ccc(C(=O)NCc2cccnc2)cc1C(=O)NCc1cccnc1 | 6.89%
C[C@H]1c2cccc(O)c2C(O)=C2C(=O)[C@]3(O)C(O)=C(C(N)=O)C(=O)[C@@H](N(C)C)[C@@H]3[C@@H](O)[C@@H]21 | 64.7% (active)
N[C@@H](Cc1ccc(F)cc1)C(=O)O | 2.39%
CN(Cc1cnc2nc(N)nc(N)c2n1)c1ccc(C(=O)N[C@@H](CCC(=O)O)C(=O)O)cc1 | -2.7%
